Results filed as inconclusive are left out. The source made the active and inactive calls. Unless noted, the call rests on the fitted dose curve; in most records, active means well fitted curve in either direction with a large enough effect (not every such curve was filed as active); inconclusive means small, poorly fitted or top-dose-only effect, or another doubt; inactive means flat fitted curve, though single readings scatter. Where only a bound is given, the exact number is not on record here.

Experiment [1] in a line: AP1 Signaling Pathway (AID 357).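 Further: ME-180 reporter cells stimulated with EGF at its EC50 level; on the % scale 0 is the no-effect control and ±100 the full control effect.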 Particulars: ME-180 AP-1-bla reporter, EGF-induced, beta-lactamase ratio, 5 h; at 17.2 µM (top of the series) unless noted. In short, it runs like this:
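In this screen, ME-180 cells in Opti-MEM with 0.5% dialyzed FBS received EC50 EGF and compound titrations for 5 h. AP-1 reporter beta-lactamase was detected via CCF4 ratio, giving AC50 for positive and negative modulators.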

Experiment [2] can be described thus: Stat Signaling Pathway (AID 446).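 Further: ME-180 cervical cancer cells given 40 pM IL-6 alongside compound; SIE-controlled beta-lactamase reporter measured as 460/530 nm FRET emission ratio; on the % scale 0 is the no-effect control and ±100 the full control effect.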 Particulars: ME-180 (cervical carcinoma) SIE beta-lactamase reporter, IL-6 stimulated, 5 h; at 17.2 µM (top of the series) unless noted. The essentials:
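FRET read-out (405 nm excitation, 460/530 nm emission) of a beta-lactamase reporter under a STAT-inducible element in ME-180 cervical carcinoma cells. Cells with compound receive 40 pM IL-6 for 5 h. Values are normalised to AC90 stimulation and AC90 JAK-inhibitor controls.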

Experiment [3] has as its target Glucocorticoid receptor (Homo sapiens) (UniProt P04150). Description: GR-GFP Redistribution (AID 450;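 active means compounds whose dose series gives a full or clear partial fitted curve of increased nuclear translocation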; further: potency means the concentration at half of the fitted maximal effect).
Experiment [4] shares this target. In words: GR-EFC Redistribution (AID 451; calls by dose curve; further: potency means the concentration at half of the fitted maximal effect). The conditions noted are these: CHO-K1 GR-EFC translocation, beta-gal luminescence, 2 h. In short, it runs like this:
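Translocation of GR-ED fusion to nuclear EA restores b-gal, read by luminescence after 1 h room-temperature detection. Engineered CHO-K1 biosensor cells, 1,000/well, exposed 2 h at 37 C to titrations up to 46 uM final.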

Experiment [5] deals with Mitogen-activated protein kinase 10 (Mus musculus) (UniProt Q61831). In words: JNK3 AlphaScreen Assay (AID 530).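 Further: kinase came from lysate of stimulated human HepG2 cells; signal reports phosphorylation of biotinylated GST-cJun 1-79 at Ser73 with 10 µM ATP; on the % scale 0 is the no-effect control and ±100 the full control effect.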 In short, it runs like this:
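Kinase buffer: 20 mM Tris-HCl pH 7.6, 10 mM MgCl2, 1 mM DTT, 0.1 mM Na3VO4, 0.01% Tween-20; ATP 10 uM. Substrate biotin-GST-cJun(1-79), enzyme from activated HepG2 lysates. Detection by Ser73 phospho-antibody AlphaScreen.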

Experiment [6] has as its target Cytochrome P450 3A4 (Homo sapiens) (UniProt P08684). In words: qHTS Assay for Inhibitors and Substrates of Cytochrome P450 3A4 (AID 884; active means well fitted curve in the direction sought with a large enough effect; an effect the other way counts as inactive or inconclusive; further: on the % scale 0 is the no-effect control and ±100 the full control effect; nearly all actives have a fitted effect of over 50% in size). In short, it runs like this: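 Luminescent readout of luciferin produced by CYP3A4 (20 nM) dealkylation of Luciferin-PPXE, 25 uM (its KM). NADPH-driven reaction ran 60 min at RT after 10 min compound preincubation; data scaled to 57 uM ketoconazole as 100% inhibition.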
A general note: qHTS replaces the single test concentration by a dilution series.

Experiment [7] is described as follows: Confirmation and Secondary Assay for Modulators of Hemoglobin Beta Chain Splicing at IVS2 654 locus (AID 910; active means well fitted curve in the direction sought with a large enough effect; an effect the other way counts as inactive or inconclusive;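 further: HeLa cells stably carrying EGFP split by mutant beta-globin IVS2-654 intron; per-well total GFP intensity by laser scanning cytometry after 2-day treatment; % of control where 0% means no effect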). The essentials: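 Readout: per-well total peak green fluorescence (488 nm ex, 500–520 nm em) from objects 5–250 µm, reflecting correct splicing of an EGFP-654 reporter. Compounds were applied for 2 days at 37 °C to overnight-plated HeLa EGFP-654 cells; controls were DMSO and 500 nM IVS2-654 PNA.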

A short description of experiment [8]: Confirmation and Secondary Assay for Modulators of Hemoglobin Beta Chain Splicing at IVS2 705 locus (AID 930; active means well fitted curve in the direction sought with a large enough effect; an effect the other way counts as inactive or inconclusive;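 further: HeLa cells stably expressing the EGFP-705 splicing reporter; GFP fluorescence per well restored by corrected splicing of the IVS2-705 intron in EGFP; % of control where 0% means no effect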). In short, it runs like this:
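Secondary splice-site specificity test uses HeLa expressing CMV-driven EGFP interrupted by IVS2-705; cells were treated 2 days at 37C with 500 nM antisense PNA as positive control.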

Experiment [9] has as its target Ubiquitin carboxyl-terminal hydrolase 1 (Homo sapiens) (UniProt O94782). In words: Inhibitors of USP1/UAF1: Pilot qHTS (AID 504865; active means well fitted curve in the direction sought with a large enough effect; an effect the other way counts as inactive or inconclusive; further: potency means the concentration at half of the fitted maximal effect; nearly all actives have a fitted effect of over 35% in size). In short, it runs like this:
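In 50mM HEPES pH 7.8 containing 0.5mM EDTA, 1mM TCEP, 0.1 mg/ml BSA and 0.01% Tween-20, 1nM USP1/UAF1 is exposed to compound for 15 min, then Ub-Rho (150nM final) is added and fluorescence is read over time.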

The target of experiment [10] is Estrogen receptor (Homo sapiens) (UniProt P03372). In words: qHTS assay for small molecule agonists of estrogen receptor alpha signaling (AID 588514; calls by dose curve;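 further: 0% = vehicle only and 100% = reference agonist; nearly all actives have a fitted effect of over 70% in size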). The essentials:
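Fluorescence from CCF4 cleavage reports ER-alpha-driven beta-lactamase expression in HEK 293 cells treated 18 hrs at 37 C. Data normalized to 17-beta-estradiol (20 nM) and DMSO, fitted to Hill equation.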

Experiment [11] deals with Androgen receptor (Homo sapiens) (UniProt P10275). In words: qHTS assay for small molecule antagonists of androgen receptor signaling (AID 588516; active means well fitted curve in the direction sought with a large enough effect in the signal ratio, with a control signal flat, not every such curve was filed as active; the % refers to the signal ratio; further: on the % scale 0 is the no-effect control and ±100 the full control effect). In short, it runs like this:
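Cells were plated and incubated 5 h, compounds added in titration, then R1881 (10 nM final) as agonist. After 16 h at 37 C, CCF4 substrate was loaded for 2 h at room temperature and fluorescence measured.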

Experiment [12] concerns the target Bile acid receptor (Homo sapiens) (UniProt Q96RI1). Description: qHTS assay for small molecule antagonists of farnesoid X receptor signaling (AID 588526; calls by dose curve; further: on the % scale 0 is the no-effect control and ±100 the full control effect). In short, it runs like this: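 Beta-lactamase reporter antagonist mode: HEK293T FXR-UAS-bla cells, titrated compound, CDCA stimulation, 16 h 37 C, CCF4 dye 2 h RT. Data normalized to CDCA 50 uM and DMSO; Hill-fit IC50.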

Experiment [13] concerns the target Glucocorticoid receptor (Homo sapiens) (UniProt P04150). In words: qHTS assay for small molecule agonists of glucocorticoid receptor signaling (AID 588532; active means well fitted curve in the direction sought with a large enough effect in the signal ratio, with a control signal flat; the % refers to the signal ratio;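 further: 100% = dexamethasone at 0.1 µM and 0% = DMSO only wells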). Particulars: HeLa MMTV-bla, beta-lactamase ratio, agonist, 18 h; stronger effect = higher value; percent of dexamethasone control, DMSO zero. The essentials: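 Using MMTV-bla HeLa cells in medium with 1% stripped FBS and 25 mM HEPES, compounds were titrated and incubated overnight-length (18 h). Beta-lactamase cleavage of CCF4 was quantified by dual-emission fluorescence.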

Experiment [14] is described as follows: qHTS assay for small molecule antagonists of peroxisome proliferator-activated receptor delta signaling (AID 588535; active means well fitted inhibition curve with a large enough effect in the signal ratio, with a control signal flat, not every such curve was filed as active; the % refers to the signal ratio;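 on max response: cells co-treated with a PPAR-delta agonist as stimulator during compound exposure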). Particulars: HEK293T PPARd-UAS-bla, beta-lactamase FRET ratio, 18 h; 460 nm channel. In short, it runs like this:
(§1)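 Antagonist-mode qHTS using GeneBLAzer PPAR-delta-UAS-bla HEK293T cells; compound exposure 18 hrs at 37 C over a titration. Ratiometric CCF4 fluorescence at 460/530 nm; concentration-response points fitted to the Hill equation.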

Experiment [15] concerns the target Peroxisome proliferator-activated receptor delta (Homo sapiens) (UniProt Q03181). The experiment is described as above. The essentials:
as §1

For experiment [16], the target named is Peroxisome proliferator-activated receptor gamma (Homo sapiens) (UniProt P37231). In words: qHTS assay for small molecule agonists of peroxisome proliferator-activated receptor gamma signaling (AID 588536; active means well fitted curve in the direction sought with a large enough effect in the signal ratio, with a control signal flat, not every such curve was filed as active; the % refers to the signal ratio;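 further: 0% = DMSO basal wells and 100% = rosiglitazone at 2 µM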). In short, it runs like this:
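This is an agonist-mode beta-lactamase reporter assay in HEK293 PPAR-gamma-UAS-bla cells with 1% charcoal/dextran FBS. Compound titrations ran 16 h at 37 C before CCF4 detection. EC50 and efficacy are Hill fits scaled to 2 uM rosiglitazone (100%) and DMSO basal.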

Experiment [17] has as its target Vitamin D3 receptor (Homo sapiens) (UniProt P11473). Description: qHTS assay for small molecule antagonists of vitamin D receptor signaling (AID 588541; calls by dose curve). The essentials: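 Antagonist-mode beta-lactamase reporter assay: HEK293T VDR-UAS-bla cells were exposed to titrated compound alongside 1-alpha,25-dihydroxyvitamin D3 at 3 nM final for 16 h. Values were normalized to the 50 nM agonist control and DMSO basal, with IC50 and efficacy from Hill equation fits.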

Experiment [18] has the same target. In words: qHTS assay for small molecule agonists of vitamin D receptor signaling (AID 588543; calls by dose curve;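 further: 0% = DMSO basal and 100% = reference agonist control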). The essentials: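 Reporter cells (HEK293T, VDR-UAS-bla) were seeded in medium with 2% charcoal-stripped serum and incubated 5 h, then compounds in concentration series were added for 16 h at 37 °C. Stimulation was scaled between DMSO basal and 50 nM 1α,25-dihydroxyvitamin D3.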

The target of experiment [19] is Luciferin 4-monooxygenase (Photinus pyralis) (UniProt P08659). In words: Biochemical firefly luciferase enzyme assay for NPC (AID 624030; active means well fitted curve in the direction sought with a large enough effect; an effect the other way counts as inactive or inconclusive;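 further: purified P. pyralis luciferase at 10 nM with luciferin and ATP substrate; 0% = DMSO and -100% = full luciferase inhibition by PTC124 control; nearly all actives have a fitted effect of over 70% in size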). The essentials:
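Direct inhibition of firefly luciferase enzyme (10 nM final, 50 mM Tris Acetate) assessed by luminescence within 5 minutes. Percent activity scaled between DMSO and PTC124 positive control, with concentration-effect curves classified by fit quality and response.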

Experiment [20] can be described thus: qHTS assay for environmental chemicals that activate the Aryl hydrocarbon Receptor (AhR) signaling pathway (AID 651777; active means well fitted curve in the direction sought with a large enough effect; an effect the other way counts as inactive or inconclusive; further: % of control where 0% means no effect; nearly all actives have a fitted effect of over 15% in size). The conditions noted are these: 1A2-DRE human hepatoma cells, luciferase, 24 h; activation: stronger effect = higher value. In short, it runs like this:
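Following a 24 hr incubation with test chemicals at 37 C and 5% CO2, 1A2-DRE human hepatoma cells received One-Glo reagent; after 30 min at room temperature, luciferase output reflected CYP1A2 induction via AhR.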

A short description of experiment [21]: qHTS assay for small molecule agonists of the antioxidant response element (ARE) signaling pathway measured by Nrf2-dependant transcriptional activity (AID 720636; active means well fitted curve in the direction sought with a large enough effect in the repeat runs; an effect the other way counts as inactive or inconclusive;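 further: HepG2 cells with an ARE-driven luciferase reporter; % of control where 0% means no effect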). In short, it runs like this: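 ONE-Glo luminescence, read 30 min after reagent addition at room temperature, reflected ARE reporter activity in HepG2 cells that had been incubated with compound for 16 hr at 37 C in 1% dialyzed FBS.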

A short description of experiment [22]: qHTS assay for small molecule agonists of the antioxidant response element (ARE) signaling pathway measured by Nrf2-dependant transcriptional activity - cell viability counter screen (AID 720653; active means well fitted curve in the direction sought with a large enough effect in the repeat runs; an effect the other way counts as inactive or inconclusive; further: on the % scale 0 is the no-effect control and ±100 the full control effect). Particulars: ARE-bla HepG2 viability, CellTiter-Glo ATP luminescence, 16 h; max response: stronger effect = lower value. The essentials: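 Cytotoxicity counter screen: intracellular ATP quantified by CellTiter-Glo luminescence in the same ARE-bla HepG2 plates, after 16 h compound exposure and a 2 h beta-lactamase substrate step.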

Experiment [23] is described as follows: qHTS assay for cell viability of HEK293 cells (AID 743288; active means well fitted curve in the direction sought with a large enough effect; an effect the other way counts as inactive or inconclusive; further: on the % scale 0 is the no-effect control and ±100 the full control effect; nearly all actives have a fitted effect of over 50% in size). Particulars: ATP luminescence (CellTiter-Glo), 18 h; max response: stronger effect = lower value. In short, it runs like this: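 Viable-cell counts were inferred from luciferase-based ATP content in HEK293 cells seeded at 2,000/well, pre-incubated ≥5 h, then dosed with DMSO-solubilised compounds for 18 h at 37 C.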

The nature of experiment [24]: qHTS assay for cell viability of the p53RE-bla HCT-116 cell line (AID 743292; active means well fitted curve in the direction sought with a large enough effect; an effect the other way counts as inactive or inconclusive; further: on the % scale 0 is the no-effect control and ±100 the full control effect; nearly all actives have a fitted effect of over 55% in size). The essentials: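 After plating at 4,000 cells per well and a 5 h rest at 37 C, HCT-116 cells carrying p53RE-bla received test chemicals in DMSO. Sixteen hours later at 37 C, CellTiter-Glo was added and luminescence recorded following 30 min at room temperature.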
For experiment [25], the target named is Nuclear receptor subfamily 1 group I member 2 (Rattus norvegicus) (UniProt Q9R1A7). In words: qHTS assay for small molecule activators of the rat pregnane X receptor (rPXR) signaling pathway (AID 651751; call rule not given here; further: 0% is about no effect). The conditions noted are these: rPXR reporter cells, luciferase (One-Glo), 24 h.
Nuclear receptor subfamily 1 group I member 2 (Rattus norvegicus), sequence (Q9R1A7 whole entry, looked up): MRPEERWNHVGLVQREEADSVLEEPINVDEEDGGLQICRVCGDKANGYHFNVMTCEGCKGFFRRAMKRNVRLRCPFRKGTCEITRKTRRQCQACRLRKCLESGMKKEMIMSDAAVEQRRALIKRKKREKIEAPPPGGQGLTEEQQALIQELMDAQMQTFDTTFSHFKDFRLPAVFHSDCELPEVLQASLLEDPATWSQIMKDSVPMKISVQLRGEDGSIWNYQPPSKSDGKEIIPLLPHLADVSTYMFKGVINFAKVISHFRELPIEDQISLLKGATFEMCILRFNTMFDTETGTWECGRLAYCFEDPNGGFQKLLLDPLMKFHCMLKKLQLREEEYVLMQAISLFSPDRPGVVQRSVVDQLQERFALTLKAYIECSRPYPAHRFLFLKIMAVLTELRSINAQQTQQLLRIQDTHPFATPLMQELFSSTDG
Experiment [26] is described as follows: qHTS assay for small molecule activators of the human pregnane X receptor (PXR) signaling pathway (AID 720659; call rule not given here; further: 0% is about no effect).

Glucocorticoid receptor (Homo sapiens), sequence (P04150 whole entry, looked up): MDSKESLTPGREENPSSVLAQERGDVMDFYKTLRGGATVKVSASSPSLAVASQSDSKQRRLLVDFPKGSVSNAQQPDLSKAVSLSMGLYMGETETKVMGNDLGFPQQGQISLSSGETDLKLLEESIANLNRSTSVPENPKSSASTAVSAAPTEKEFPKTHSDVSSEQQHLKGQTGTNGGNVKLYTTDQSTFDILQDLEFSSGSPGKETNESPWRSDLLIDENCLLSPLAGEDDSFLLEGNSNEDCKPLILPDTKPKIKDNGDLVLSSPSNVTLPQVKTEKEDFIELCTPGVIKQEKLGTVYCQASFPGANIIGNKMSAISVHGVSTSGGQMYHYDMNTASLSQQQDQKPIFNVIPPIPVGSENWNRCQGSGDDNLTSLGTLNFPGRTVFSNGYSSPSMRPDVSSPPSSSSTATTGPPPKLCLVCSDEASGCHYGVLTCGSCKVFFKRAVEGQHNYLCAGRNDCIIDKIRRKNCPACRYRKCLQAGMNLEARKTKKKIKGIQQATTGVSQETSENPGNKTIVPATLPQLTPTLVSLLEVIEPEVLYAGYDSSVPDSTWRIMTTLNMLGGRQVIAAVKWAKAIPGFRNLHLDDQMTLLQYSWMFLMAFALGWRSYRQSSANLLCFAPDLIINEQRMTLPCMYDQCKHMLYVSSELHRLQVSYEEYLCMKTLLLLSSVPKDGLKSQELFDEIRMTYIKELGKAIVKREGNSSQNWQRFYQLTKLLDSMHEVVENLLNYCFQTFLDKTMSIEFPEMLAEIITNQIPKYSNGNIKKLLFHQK
Vitamin D3 receptor (Homo sapiens), sequence (P11473 whole entry, looked up): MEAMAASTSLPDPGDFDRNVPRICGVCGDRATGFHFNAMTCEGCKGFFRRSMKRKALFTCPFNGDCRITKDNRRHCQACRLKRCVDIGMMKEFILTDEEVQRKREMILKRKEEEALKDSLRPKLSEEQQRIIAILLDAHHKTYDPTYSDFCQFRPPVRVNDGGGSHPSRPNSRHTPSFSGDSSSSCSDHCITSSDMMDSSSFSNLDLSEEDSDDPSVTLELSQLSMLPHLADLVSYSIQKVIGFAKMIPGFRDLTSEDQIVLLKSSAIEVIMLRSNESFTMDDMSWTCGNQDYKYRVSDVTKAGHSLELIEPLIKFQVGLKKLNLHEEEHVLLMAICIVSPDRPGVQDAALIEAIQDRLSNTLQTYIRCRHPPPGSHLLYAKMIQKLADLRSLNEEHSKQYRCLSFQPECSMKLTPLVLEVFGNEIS
Ubiquitin carboxyl-terminal hydrolase 1 (Homo sapiens), sequence (O94782 whole entry, looked up): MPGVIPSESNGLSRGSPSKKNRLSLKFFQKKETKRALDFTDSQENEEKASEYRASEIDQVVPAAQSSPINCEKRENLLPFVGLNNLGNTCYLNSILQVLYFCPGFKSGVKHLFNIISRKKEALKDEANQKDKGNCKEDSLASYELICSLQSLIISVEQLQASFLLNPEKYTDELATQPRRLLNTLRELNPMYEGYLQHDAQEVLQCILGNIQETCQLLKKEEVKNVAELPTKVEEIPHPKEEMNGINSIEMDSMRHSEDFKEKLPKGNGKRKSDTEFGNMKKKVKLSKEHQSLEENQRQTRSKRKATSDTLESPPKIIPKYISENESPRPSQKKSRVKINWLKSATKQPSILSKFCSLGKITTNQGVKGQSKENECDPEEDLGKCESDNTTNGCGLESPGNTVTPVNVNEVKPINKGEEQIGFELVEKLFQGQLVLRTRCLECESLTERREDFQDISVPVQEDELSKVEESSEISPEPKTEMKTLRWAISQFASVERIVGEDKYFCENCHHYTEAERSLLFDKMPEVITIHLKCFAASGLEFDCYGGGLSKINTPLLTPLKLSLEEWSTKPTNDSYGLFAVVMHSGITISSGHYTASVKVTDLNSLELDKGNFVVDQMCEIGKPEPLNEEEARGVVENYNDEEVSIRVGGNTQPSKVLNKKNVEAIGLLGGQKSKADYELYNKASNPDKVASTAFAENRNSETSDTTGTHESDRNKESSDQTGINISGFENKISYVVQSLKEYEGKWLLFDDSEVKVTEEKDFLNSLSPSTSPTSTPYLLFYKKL
Estrogen receptor (Homo sapiens), sequence (P03372 whole entry, looked up): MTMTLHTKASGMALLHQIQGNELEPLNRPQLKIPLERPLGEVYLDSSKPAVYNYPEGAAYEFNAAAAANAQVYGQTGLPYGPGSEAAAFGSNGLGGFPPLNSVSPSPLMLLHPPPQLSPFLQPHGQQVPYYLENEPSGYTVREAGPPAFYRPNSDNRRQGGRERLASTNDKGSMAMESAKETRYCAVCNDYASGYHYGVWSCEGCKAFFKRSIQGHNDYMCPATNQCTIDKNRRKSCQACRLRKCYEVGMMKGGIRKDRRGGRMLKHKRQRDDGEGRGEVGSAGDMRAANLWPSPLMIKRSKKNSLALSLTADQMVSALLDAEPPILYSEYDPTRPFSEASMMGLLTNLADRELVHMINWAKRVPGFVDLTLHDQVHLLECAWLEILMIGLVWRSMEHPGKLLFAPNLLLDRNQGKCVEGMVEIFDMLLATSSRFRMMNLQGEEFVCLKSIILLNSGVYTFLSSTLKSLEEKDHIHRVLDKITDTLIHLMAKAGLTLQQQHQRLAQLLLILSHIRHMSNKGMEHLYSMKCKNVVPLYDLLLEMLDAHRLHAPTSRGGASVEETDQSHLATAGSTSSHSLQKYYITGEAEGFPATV
Luciferin 4-monooxygenase (Photinus pyralis), sequence (P08659 whole entry, looked up): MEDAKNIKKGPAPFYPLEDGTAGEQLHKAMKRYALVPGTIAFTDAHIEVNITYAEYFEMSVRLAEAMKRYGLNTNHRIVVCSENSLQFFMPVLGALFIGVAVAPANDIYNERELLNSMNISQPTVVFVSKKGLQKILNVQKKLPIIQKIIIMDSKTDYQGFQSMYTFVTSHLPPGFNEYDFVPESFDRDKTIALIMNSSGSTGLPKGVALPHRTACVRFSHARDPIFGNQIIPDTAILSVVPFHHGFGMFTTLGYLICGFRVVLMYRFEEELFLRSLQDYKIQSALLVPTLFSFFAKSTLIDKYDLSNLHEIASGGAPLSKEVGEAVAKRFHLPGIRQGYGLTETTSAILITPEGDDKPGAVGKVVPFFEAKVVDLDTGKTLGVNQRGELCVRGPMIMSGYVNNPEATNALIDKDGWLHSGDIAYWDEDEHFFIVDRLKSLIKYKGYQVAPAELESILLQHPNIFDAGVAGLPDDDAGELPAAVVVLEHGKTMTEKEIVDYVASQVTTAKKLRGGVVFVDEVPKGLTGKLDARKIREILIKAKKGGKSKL
Bile acid receptor (Homo sapiens), sequence (Q96RI1 whole entry, looked up): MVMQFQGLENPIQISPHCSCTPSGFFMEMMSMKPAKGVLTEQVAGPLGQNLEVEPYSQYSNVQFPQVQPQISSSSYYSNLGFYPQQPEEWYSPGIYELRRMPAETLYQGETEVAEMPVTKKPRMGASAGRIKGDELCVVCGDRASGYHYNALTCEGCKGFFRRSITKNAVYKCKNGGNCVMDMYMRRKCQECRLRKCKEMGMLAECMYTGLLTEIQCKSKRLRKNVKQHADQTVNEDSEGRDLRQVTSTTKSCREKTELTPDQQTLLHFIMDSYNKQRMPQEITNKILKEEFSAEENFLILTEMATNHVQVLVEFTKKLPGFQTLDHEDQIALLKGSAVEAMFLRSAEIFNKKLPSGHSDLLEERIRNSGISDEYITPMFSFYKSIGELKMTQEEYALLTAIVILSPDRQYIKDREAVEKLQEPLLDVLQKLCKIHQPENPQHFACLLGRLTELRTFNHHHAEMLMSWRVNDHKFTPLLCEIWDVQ
Androgen receptor (Homo sapiens), sequence (P10275 whole entry, looked up): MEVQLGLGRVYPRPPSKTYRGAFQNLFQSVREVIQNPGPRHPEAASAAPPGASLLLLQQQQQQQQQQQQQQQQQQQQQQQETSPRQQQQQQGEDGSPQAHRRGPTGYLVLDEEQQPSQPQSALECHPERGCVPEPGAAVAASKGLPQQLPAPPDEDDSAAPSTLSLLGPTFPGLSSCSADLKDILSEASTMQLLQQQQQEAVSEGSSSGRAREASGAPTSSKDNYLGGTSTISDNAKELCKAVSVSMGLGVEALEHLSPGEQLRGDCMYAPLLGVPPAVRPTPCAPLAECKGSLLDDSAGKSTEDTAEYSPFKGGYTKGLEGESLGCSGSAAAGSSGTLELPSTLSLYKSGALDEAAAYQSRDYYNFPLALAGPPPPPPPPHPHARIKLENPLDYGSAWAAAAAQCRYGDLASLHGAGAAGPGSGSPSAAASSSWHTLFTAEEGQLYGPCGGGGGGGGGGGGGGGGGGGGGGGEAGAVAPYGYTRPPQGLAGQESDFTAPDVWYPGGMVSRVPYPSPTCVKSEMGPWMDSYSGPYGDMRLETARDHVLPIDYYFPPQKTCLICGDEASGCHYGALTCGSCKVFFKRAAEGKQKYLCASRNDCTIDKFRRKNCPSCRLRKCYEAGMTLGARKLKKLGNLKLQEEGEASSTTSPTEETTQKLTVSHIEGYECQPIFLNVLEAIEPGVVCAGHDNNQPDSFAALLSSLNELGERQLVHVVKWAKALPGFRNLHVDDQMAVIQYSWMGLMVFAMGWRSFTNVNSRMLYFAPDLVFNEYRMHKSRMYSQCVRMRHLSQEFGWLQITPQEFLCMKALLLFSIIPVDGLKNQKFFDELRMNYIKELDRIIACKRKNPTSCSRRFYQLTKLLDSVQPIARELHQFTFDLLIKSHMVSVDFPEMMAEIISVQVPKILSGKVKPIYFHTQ

For `CC(C)OC(=O)c1nn2c(C(F)(F)F)cc(-c3ccc(Br)o3)nc2c1Br`, in [1], the activity change, negative = inhibition was -6.76% (inactive). Moreover, the activity, negative = inhibition in [2] was 8.51% (inactive). Also, the Potency in experiment [3] is > 20.6 µM (inactive).

`COC(=O)CSc1nc2sc3c(c2c(=O)n1C1CCCCC1)CCN(C)C3`: the activity change, negative = inhibition in [1] was -11.2% (inactive). Besides, the activity, negative = inhibition in experiment [2] was -5.31% (inactive). Also, the Potency in experiment [3] was > 20.6 µM (inactive).

With `Cc1cc(C(C)(C)CC(C)(C)C)ccc1OCCOCC[N+](C)(C)Cc1ccccc1`, the activity change, negative = inhibition in [1] is 18.1% (inactive). The activity, negative = inhibition in experiment [2] is 4.17% (inactive). Moreover, the Potency in experiment [3] is > 20.6 µM (inactive); in experiment [4], > 20.6 µM (inactive); in experiment [9] it was 35.5 µM (active). Moreover, the Potency entry in experiment [5], in experiment [6], in [7], in experiment [8], in experiment [12] and in experiment [17] was “inactive” in each case. The Potency entry in experiment [19], in [21] and in experiment [24] was “inactive” each time. Moreover, the compound was classed as inactive in experiment [10], in experiment [11], in experiment [15], in [16], in experiment [18] and in [26]. For the same compound, the figures for the activation in experiment [13] and in experiment [20] were -7.21% (inactive) and 0.146% (inactive), respectively. Further, the max response in experiment [14] was 14.2%; in [22] it was -8.26% (inactive); in [23] it was -29.5% (inactive); in experiment [25], -12.4% (inactive).

`Nc1ccc2c(c1)N1CCN=C1S2`: the activity change, negative = inhibition in experiment [1] is -0.461% (inactive). In experiment [2], the activity, negative = inhibition is 8.4% (inactive). Besides, the Potency in [3] is > 20.6 µM (inactive).

Take `COc1cc(OC)cc(C(=O)N2CCC(N3CCCCCC3)CC2)c1`: in experiment [1], the activity change, negative = inhibition was -0.714% (inactive). Moreover, the activity, negative = inhibition in [2] was 0.747% (inactive). For the same compound, in experiment [3], the Potency was > 20.6 µM (inactive).

In the case of `CN=C(c1ccco1)n1c(=S)nc(-c2ccco2)n(C)c1=S`, the activity change, negative = inhibition in experiment [1] is 10.9% (inactive). Further, in [2], the activity, negative = inhibition is 15.6% (inactive). Also, the Potency in experiment [3] is > 20.6 µM (inactive).

`O=C(CSc1nc2ccccc2c(=O)n1CC1CCCCC1)N1CCOCC1`: in [1], the activity change, negative = inhibition is -23.4% (inactive). Moreover, the activity, negative = inhibition in experiment [2] was -21.6% (inactive). For the same compound, the Potency in [3] was > 20.6 µM (inactive).

`CCCC(=O)Nc1nn(CCC)c2nc3ccccc3cc12`: the activity change, negative = inhibition in experiment [1] is -2.33% (inactive). In experiment [2], the activity, negative = inhibition was -4.63% (inactive). In addition, the Potency in [3] is > 20.6 µM (inactive).

(Values after PubChem BioAssay (NCATS).)
